In ChEMBL document CHEMBL1961873, “Compounds: GSK PKIS; Assays: Nanosyn kinase panel” (2012):

Assays:
[1] = molecular target: T1, Serine/threonine-protein kinase D2 (Homo sapiens) (UniProt Q9BZL6); conditions: at 1 µM;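 further: mean value of PRKD2 inhibition, from the GSK PKIS screening panel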
T1 sequence (whole entry): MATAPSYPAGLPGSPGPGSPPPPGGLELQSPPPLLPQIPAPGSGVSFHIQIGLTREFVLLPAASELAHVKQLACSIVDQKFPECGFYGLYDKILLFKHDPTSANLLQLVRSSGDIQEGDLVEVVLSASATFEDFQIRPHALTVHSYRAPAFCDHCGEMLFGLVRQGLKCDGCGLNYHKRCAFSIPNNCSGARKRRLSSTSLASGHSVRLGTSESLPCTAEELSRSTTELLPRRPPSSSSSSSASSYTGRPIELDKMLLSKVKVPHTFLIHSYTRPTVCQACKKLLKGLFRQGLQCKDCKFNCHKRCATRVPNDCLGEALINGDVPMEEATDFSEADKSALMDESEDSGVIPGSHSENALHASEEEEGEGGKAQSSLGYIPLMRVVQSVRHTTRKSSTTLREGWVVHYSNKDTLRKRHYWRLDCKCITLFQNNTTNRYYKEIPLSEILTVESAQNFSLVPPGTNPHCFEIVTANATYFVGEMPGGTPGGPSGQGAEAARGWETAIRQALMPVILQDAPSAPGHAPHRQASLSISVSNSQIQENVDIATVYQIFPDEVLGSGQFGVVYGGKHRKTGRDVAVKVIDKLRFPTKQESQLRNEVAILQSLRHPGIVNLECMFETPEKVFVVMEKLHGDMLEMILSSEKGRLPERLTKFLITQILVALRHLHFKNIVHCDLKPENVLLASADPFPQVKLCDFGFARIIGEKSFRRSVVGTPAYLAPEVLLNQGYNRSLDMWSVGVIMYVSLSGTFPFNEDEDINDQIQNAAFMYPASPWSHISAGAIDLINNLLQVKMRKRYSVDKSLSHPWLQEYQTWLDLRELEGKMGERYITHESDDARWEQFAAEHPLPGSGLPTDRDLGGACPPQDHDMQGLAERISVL

[2] = molecular target: T2, Serine/threonine-protein kinase D3 (Homo sapiens) (UniProt O94806); conditions: at 0.1 µM
T2 sequence (whole entry): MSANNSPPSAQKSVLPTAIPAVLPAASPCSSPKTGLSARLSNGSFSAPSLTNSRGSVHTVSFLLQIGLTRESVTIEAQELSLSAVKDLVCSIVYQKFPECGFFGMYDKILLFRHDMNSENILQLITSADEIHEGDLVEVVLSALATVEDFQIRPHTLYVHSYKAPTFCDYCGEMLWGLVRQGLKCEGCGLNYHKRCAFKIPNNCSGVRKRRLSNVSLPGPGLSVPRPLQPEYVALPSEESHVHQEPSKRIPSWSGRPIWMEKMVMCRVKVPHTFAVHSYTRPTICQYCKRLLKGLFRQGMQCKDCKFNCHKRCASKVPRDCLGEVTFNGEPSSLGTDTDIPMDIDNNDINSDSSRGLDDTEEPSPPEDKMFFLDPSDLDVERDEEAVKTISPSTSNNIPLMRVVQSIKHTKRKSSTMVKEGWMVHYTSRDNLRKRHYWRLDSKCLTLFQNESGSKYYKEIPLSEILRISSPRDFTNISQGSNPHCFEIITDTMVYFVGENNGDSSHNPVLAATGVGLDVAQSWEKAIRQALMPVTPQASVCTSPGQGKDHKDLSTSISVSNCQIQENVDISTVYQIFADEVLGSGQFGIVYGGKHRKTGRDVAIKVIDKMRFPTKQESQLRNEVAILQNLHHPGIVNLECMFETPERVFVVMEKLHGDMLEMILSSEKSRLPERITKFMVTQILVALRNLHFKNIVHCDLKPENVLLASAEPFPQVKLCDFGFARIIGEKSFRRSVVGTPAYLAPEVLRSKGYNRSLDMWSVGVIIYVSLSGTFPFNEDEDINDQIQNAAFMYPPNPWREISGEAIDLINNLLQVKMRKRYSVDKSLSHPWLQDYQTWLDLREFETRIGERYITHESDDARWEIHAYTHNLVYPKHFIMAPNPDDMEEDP

[3] = molecular target: T2, Serine/threonine-protein kinase D3 (Homo sapiens); conditions: at 1 µM
[4] = molecular target: T3, cGMP-dependent protein kinase 1 (Homo sapiens) (UniProt Q13976); conditions: at 0.1 µM
T3 sequence (whole entry): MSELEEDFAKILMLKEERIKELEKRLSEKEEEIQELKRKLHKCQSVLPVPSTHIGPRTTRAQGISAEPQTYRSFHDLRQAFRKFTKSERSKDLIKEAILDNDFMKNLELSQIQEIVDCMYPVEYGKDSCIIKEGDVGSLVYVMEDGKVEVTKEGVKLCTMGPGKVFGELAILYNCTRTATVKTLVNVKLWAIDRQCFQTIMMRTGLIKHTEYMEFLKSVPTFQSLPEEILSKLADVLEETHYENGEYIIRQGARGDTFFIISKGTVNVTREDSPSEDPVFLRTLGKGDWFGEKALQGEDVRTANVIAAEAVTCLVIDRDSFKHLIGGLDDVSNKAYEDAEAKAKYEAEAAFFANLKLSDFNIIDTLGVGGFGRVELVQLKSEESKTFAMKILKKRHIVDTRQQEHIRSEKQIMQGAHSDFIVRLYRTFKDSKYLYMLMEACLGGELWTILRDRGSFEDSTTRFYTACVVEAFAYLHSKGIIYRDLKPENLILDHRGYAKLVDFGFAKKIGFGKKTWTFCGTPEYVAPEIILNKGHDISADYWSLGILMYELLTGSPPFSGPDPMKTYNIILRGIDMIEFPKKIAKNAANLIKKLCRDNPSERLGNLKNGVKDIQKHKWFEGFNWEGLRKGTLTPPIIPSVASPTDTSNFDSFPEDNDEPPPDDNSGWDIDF

[5] = molecular target: T3, cGMP-dependent protein kinase 1 (Homo sapiens); conditions: at 1 µM
[6] = molecular target: T4, cGMP-dependent protein kinase 2 (Homo sapiens) (UniProt Q13237); conditions: at 0.1 µM
T4 sequence (whole entry): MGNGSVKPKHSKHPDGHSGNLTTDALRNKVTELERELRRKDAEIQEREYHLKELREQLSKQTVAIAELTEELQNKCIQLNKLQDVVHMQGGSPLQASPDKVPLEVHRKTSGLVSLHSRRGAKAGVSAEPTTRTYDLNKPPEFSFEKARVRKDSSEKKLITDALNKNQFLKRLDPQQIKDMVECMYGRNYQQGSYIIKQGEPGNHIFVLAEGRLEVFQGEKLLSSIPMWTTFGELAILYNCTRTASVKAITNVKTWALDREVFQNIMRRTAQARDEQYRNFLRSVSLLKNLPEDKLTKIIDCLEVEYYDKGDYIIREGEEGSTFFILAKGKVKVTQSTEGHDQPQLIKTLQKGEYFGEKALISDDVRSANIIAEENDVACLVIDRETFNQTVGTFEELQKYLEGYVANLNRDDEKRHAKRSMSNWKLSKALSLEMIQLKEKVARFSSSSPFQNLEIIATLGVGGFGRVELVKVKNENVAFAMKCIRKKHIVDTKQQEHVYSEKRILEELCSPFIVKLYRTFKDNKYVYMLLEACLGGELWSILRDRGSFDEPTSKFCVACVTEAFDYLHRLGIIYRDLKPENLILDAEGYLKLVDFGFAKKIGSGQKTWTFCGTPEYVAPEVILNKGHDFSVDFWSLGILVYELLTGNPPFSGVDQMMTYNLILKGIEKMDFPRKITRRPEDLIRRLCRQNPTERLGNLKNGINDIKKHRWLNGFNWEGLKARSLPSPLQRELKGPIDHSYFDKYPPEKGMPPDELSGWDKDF

[7] = molecular target: T4, cGMP-dependent protein kinase 2 (Homo sapiens); conditions: at 1 µM
[8] = molecular target: T5, cAMP-dependent protein kinase catalytic subunit PRKX (Homo sapiens) (UniProt P51817); conditions: at 0.1 µM
T5 sequence (whole entry): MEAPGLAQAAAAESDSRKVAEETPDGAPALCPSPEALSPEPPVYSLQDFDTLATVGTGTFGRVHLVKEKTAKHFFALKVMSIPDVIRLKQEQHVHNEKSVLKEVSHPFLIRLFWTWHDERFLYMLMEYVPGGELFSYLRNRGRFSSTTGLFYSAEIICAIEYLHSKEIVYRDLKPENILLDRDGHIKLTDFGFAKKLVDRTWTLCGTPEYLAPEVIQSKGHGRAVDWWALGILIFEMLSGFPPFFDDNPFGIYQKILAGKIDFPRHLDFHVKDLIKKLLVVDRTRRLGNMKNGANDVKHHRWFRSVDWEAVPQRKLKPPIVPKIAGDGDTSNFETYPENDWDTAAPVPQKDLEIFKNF

[9] = molecular target: T5, cAMP-dependent protein kinase catalytic subunit PRKX (Homo sapiens); conditions: at 1 µM
[10] = molecular target: Rho-associated protein kinase 1 (Homo sapiens) (UniProt Q13464); conditions: at 0.1 µM;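 further: values are mean percent inhibition of ROCK1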
Sequence of Rho-associated protein kinase 1 (Homo sapiens) (Q13464 2-1354 limits assumed): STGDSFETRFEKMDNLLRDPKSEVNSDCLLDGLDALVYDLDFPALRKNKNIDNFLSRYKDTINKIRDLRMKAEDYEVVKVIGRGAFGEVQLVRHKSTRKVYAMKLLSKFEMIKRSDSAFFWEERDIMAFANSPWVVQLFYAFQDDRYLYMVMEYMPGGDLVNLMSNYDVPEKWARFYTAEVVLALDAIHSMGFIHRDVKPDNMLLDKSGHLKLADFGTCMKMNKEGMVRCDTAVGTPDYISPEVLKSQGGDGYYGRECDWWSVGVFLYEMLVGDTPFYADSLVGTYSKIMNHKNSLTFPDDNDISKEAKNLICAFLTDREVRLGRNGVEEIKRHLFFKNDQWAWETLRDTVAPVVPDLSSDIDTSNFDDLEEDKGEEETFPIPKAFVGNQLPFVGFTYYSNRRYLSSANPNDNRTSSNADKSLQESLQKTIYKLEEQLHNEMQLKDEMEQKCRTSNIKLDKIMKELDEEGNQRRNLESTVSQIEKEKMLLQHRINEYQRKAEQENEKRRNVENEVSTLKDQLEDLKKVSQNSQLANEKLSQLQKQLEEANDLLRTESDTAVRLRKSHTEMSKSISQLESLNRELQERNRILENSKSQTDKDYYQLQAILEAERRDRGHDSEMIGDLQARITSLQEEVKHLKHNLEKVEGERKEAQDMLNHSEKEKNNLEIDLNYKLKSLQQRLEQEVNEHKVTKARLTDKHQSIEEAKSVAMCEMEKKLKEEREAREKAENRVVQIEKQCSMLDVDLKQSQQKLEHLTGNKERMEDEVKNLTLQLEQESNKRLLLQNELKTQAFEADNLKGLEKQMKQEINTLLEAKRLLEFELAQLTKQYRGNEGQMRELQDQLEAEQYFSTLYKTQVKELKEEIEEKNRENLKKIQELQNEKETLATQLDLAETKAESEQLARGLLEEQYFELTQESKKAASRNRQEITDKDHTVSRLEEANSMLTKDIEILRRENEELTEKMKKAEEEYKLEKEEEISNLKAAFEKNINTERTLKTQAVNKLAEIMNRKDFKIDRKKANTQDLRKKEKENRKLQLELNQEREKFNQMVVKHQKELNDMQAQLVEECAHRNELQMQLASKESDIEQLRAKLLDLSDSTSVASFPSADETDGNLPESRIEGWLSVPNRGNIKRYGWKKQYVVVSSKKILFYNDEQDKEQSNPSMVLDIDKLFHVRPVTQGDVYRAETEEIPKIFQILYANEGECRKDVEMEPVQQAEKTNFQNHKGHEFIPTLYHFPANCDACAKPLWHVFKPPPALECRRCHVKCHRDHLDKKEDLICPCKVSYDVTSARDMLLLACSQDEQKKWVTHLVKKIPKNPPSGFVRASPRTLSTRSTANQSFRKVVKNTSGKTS

Compound | inhibition [1] | inhibition [2] | inhibition [3] | inhibition [4] | inhibition [5] | inhibition [6] | inhibition [7] | inhibition [8] | inhibition [9] | inhibition [10]
Fc1ccc(-c2nc3n(c2-c2ccncc2)CCS3)cc1 | 3.85% | 1.34% | 3.94% | 3.66% | 4.28% | 2.32% | 3.35% | 1.54% | 1.87% | 1.14%
CCc1cccc(CC)c1/C=C/c1cncc(C(=O)NC)c1 | 7.18% | 3.3% | 7.02% | 2.74% | 2.71% | 1.38% | 1.83% | 3.9% | -1.34% | 0.87%
NS(=O)(=O)c1ccc(Nc2cc(-c3ccc(O)c(F)c3)n[nH]2)cc1 | 2.89% | -2.85% | 0.82% | -1.74% | -1% | -1.16% | 0.01% | -0.97% | -1.36% | -0.2%
NC(=O)c1cc(-c2ccc(F)cc2)cc(-c2ccncc2)c1N | 4.06% | 3.88% | 2.86% | 1.49% | 5.83% | 1.73% | 2.74% | 1.1% | 3.07% | -0.55%
O=C(Nc1n[nH]c2cc(-c3ccccc3)ccc12)C1CC1 | 5.1% | 5.75% | 6.47% | 3.2% | 3.14% | 1.66% | 2.57% | 1.37% | 0.63% | 1.2%
C[C@@H](Oc1cc(-n2cnc3ccc(OC4CCN(C)CC4)cc32)sc1C(N)=O)c1ccccc1Cl | 1.06% | 0.8% | 3.55% | 3.98% | 4.08% | 1.43% | 4.43% | 2.2% | -1.84% | 1.76%
COc1cc(N2CCN(C(C)C)CC2)ccc1Nc1nc(Nc2ccc(F)cc2C(=O)NC[C@@H](O)CO)c2cc[nH]c2n1 | 17.5% | 3.93% | 20.7% | 7.74% | 35.1% | 2.82% | 8.2% | 2.99% | 6.02% | 1.24%
Fc1ccc(-c2c(-c3ccncc3)nc3n2CCS3)cc1 | 0.4% | 0.15% | 1.02% | 4.15% | 8.03% | 2.62% | 7.38% | 6.08% | 14.6% | 8.73%
COc1cccc(-n2cnc3c(N/N=C/c4ccncc4)ncnc32)c1 | -5.5% | -3.34% | -4.97% | 0.67% | 3.77% | 3.29% | 4.98% | 1.92% | 5.16% | 0.59%
CN(c1ccc(NC(=O)Nc2c(Cl)cccc2Cl)cc1)c1ccnc(Nc2cccc(CS(C)(=O)=O)c2)n1 | 2% | 1.3% | 0.38% | 3.11% | 3.77% | 1.9% | 3.22% | 1.96% | 3.64% | 0.85%
FC(F)(F)c1cccc(Nc2nccc(-c3cnn4nc(-c5ccccc5)ccc34)n2)c1 | 1.49% | 1.55% | 2.61% | 1.17% | -0.32% | 1.44% | -1.07% | 1.18% | 0.74% | 0.77%
O=C1NC(=O)C(c2cccc(Cl)c2)=C1Nc1ccc(Cl)c(C(=O)O)c1 | 3.62% | 2.22% | 2.81% | 1.11% | 2% | -0.19% | 1.58% | 2.51% | 2.74% | -0.01%
CNC(=O)c1cncc(/C=C/c2c(C)cccc2C)c1 | -2.22% | -2.33% | -3.04% | -0.33% | 4.28% | 0.8% | 1.58% | 0.26% | 0.53% | -0.35%
NC(=O)c1cc(-c2ccncc2)cc(-c2ccccc2)c1N | 5.63% | 5.86% | 6.16% | 3.61% | 8.21% | 2.71% | 5.42% | 1.92% | 2.61% | 1.71%
COc1ccc2cc(-c3c(-c4ccncc4)nc(-c4ccc([S+](C)[O-])cc4C)n3C)ccc2c1 (stereo not given) | 0.1% | -0.55% | -0.05% | 0.69% | 0.56% | 0.02% | 0.21% | 0.49% | 1.21% | -0.64%
CCc1ccc(Oc2nccc(-c3c(-c4ccc(F)cc4)ncn3C3CCNCC3)n2)cc1 | 13.7% | 4.01% | 9.71% | 4.32% | 10.4% | 5.03% | 8.46% | 3.21% | 3.97% | 1.24%
NC(=O)c1ccc(Oc2nccc(-c3c(-c4ccc(F)cc4)ncn3C3CCNCC3)n2)cc1 | 3.14% | 4.58% | 5.2% | 4.67% | 6.78% | 5.65% | 6.43% | 3.5% | 3.99% | 2.81%
